# Measurements: PubChem BioAssay (NCATS)
# Inconclusive results are not listed. Entries that show only a call come without a potency. Unmarked numbers belong to inactive results. The source made the active and inactive calls. The call rests on the fitted dose curve; in most records, active means well fitted inhibition curve with a large enough effect; inconclusive means small, poorly fitted or top-dose-only effect; inactive means flat fitted curve, though single readings scatter.
# Test: P-glycoprotein substrates identified in KB-8-5-11 adenocarcinoma cell line, qHTS therapeutic library screen (AID 1346987); further: nearly all actives have a fitted effect of over 65% in size
# Details: KB-8-5-11 (P-gp overexpressing) viability, CellTiter-Glo, 72 h; series mostly up to 44.5 µM
# How it was run: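 KB-8-5-11: colchicine-selected sub-line of KB-3-1 over-expressing P-gp; assay medium lacked colchicine. 72 h drug exposure at 37 degree C, CellTiter-Glo.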
Compound,Potency,"activity change, negative = cytotoxicity"
O=C(O)C[C@@H](NC(=O)c1cc(-c2ccc(-c3ccncc3)cc2)cs1)c1ccccc1,inactive,
C=C[C@@]1(C)CC(=O)C2[C@](C)(O1)[C@@H](OC(C)=O)[C@@H](O)[C@H]1C(C)(C)CCC[C@]21C (some centres undefined),,9.24% [at 9.29 µM]
CC(C)N(C[C@H]1O[C@@H](n2cnc3c(N)ncnc32)[C@H](O)[C@@H]1O)C1CC(CCc2nc3ccc(C(C)(C)C)cc3[nH]2)C1 (some centres undefined),inactive,
CCS(=O)(=O)N1CCC([C@@H](C)n2c(C)c(C(=O)NCc3c(OC)cc(C)[nH]c3=O)c3ccccc32)CC1,inactive,
FC(F)(F)c1cc(C(F)(F)F)c2ccc3nc(-c4nnco4)cn3c2n1,inactive,
CC/C=C/CC1=C(CCCCCCCC(=O)O)CCC1=O,inactive,
CC(C)(O)C1CCC2(C)C3C(O)C4C(C13)C42CO (centres undefined),inactive,
CC(C)(OC1OC(CO)C(O)C(O)C1O)C1CCC(O)(CO)C2CC(O)C(C)(O)C2C1 (centres undefined),inactive,
CN1C(=O)c2ccccc2NC(=O)[C@]12O[C@@H]2c1cccc(O)c1,inactive,
C=CC(C)(CC/C=C(\C)CC/C=C(\C)CC(O)/C=C(\C)C(=O)O)O[C@@H]1O[C@H](CO)[C@@H](O)[C@H](O)[C@H]1O[C@@H]1O[C@H](CO)[C@@H](O)[C@H](O)[C@H]1O (some centres undefined),inactive,
C/C=C/C=C/C(CC(=O)O)Nc1ccc(C=O)cc1 (centres undefined),inactive,
O=C(COc1ccc(Cl)cc1)NC1CCC(NC(=O)COc2ccc(Cl)cc2)CC1 (centres undefined),inactive,
CC(C)CC(=O)OC[C@H]1O[C@@](COC(=O)CC(C)C)(O[C@H]2O[C@H](CO)[C@@H](O)[C@H](O)[C@H]2OC(=O)CC(C)C)[C@@H](OC(=O)CC(C)C)[C@@H]1O,inactive,
CCNC(=O)CCC/C=C\C[C@@H]1[C@@H](/C=C/C(O)CCc2ccccc2)[C@@H](O)C[C@@H]1O (some centres undefined),inactive,
C=C1CCC2C(C)(C)C(O)CCC2(C)C1CCC(C)CCOC(=O)CCC(=O)O (centres undefined),inactive,
CO[C@@H](Cc1ccc(OCCc2nc(-c3ccccc3)oc2C)c2ccsc12)C(=O)O,inactive,
CC(=O)O[C@@H]1C[C@@]23C[C@@]24CC[C@H](OC2OC[C@@H](O)[C@H](O)[C@H]2O)C(C)(C)[C@@H]4CC[C@H]3[C@]2(C)CC3OC4(C[C@@H](C)C3[C@@]12C)OCC1(C)OC14 (some centres undefined),inactive,
C[C@H]1[C@H](C)CC[C@]2(C(=O)O)CC[C@]3(C(=O)O)C(=CCC4[C@@]5(C)CC[C@H](O[C@@H]6O[C@H](C)[C@@H](O)[C@H](O)[C@H]6O)C(C)(C)C5CC[C@]43C)[C@H]12 (some centres undefined),inactive,
CC1=CC2(O)/C=C/C(C)(O)CC(O)/C=C/C(=O)OC23C(=O)NC(CC(C)C)C3C1C (centres undefined),inactive,
Cc1nnc(C(C)C)n1C1CC2CCC(C1)N2CCC(NC(=O)C1CCC(F)(F)CC1)c1ccccc1 (centres undefined),inactive,
C=C(C)C(C)C1OC23CC4(CO2)C(CCC2C5(C)CCC(OC6OCC(O)C(OC7OC(CO)C(O)C(OC8OCC(O)C(O)C8O)C7O)C6OC6OC(CO)C(O)C6O)C(C)(C)C5CCC24C)C3C(C)(O)C1OC(C)=O (centres undefined),,3.91% [at 9.29 µM]
NS(=O)(=O)NCCNc1nonc1C(=Nc1ccc(F)c(Br)c1)NO,inactive,
C=CC(C)(C)C1(CC2NC(=O)C3CCCN3C2=O)C(=O)Nc2cc3c(cc21)C=CC(C)(C)O3 (centres undefined),inactive,
Cc1nn(C)c(COc2ccc(N3CCN(S(=O)(=O)N(C)C)CC3)cc2)c1-c1cccc2c(CCCOc3cccc4ccccc34)c(C(=O)O)n(CCN3CCOCC3)c12,inactive,
NC(=O)c1ccc(OCC2NC(=O)C3CCCN3C2=O)cc1 (centres undefined),inactive,
C/C1=C\C[C@H](O[C@@H]2O[C@H](CO)[C@@H](O)[C@H](O)[C@H]2O)/C(C)=C/[C@H]2OC(=O)[C@H](C)[C@@H]2CC1,inactive,
C#Cc1cnc2[nH]c(=O)n(C(CC)CC)c2n1,inactive,
COc1cc(C)c(C(=O)O[C@H]2[C@@H](O)[C@H](n3ccc(=O)[nH]c3=O)O[C@@H]2CO)c(OC)c1,inactive,
CC1=CC[C@]2(C(=O)O[C@@H]3O[C@H](CO[C@@H]4O[C@H](CO)[C@@H](O[C@@H]5O[C@@H](C)[C@H](O)[C@@H](O)[C@H]5O)[C@H](O)[C@H]4O)[C@@H](O)[C@H](O)[C@H]3O)CC[C@]3(C)C(CCC4[C@@]5(C)C[C@@H](O)[C@H](O)[C@@](C)(CO)C5CC[C@]43C)C2C1C (some centres undefined),,8.32% [at 9.29 µM]
